Results taken from PubChem BioAssay AID1159580 (chemical genetic matrix, 2015).
Out of some 5,500 compounds screened, about 2,000 (36%) were called active. Inconclusive results (about 18%) are left out. Cut-off read from the data, not from the text of the source: active = normalized growth mostly below about 0.91 (no sharp cut-off); inconclusive = no clear call, values can overlap the other calls; inactive = mostly above about 0.92. This is one part of the list.

Test: chemical genetic growth profiling, strain panel (AID 1159580);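 note: tested at 20 µM; growth read once vehicle control cultures reached saturation at 30 °C; 1 = growth at the plate median or of vehicle wells; lower values mean less growth of the strain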
Conditions: growth OD

Measured: normalized growth

O=C(Oc1cc(OC(=O)c2ccccc2)c2c(c1)O[C@H](c1ccc(OC(=O)c3ccccc3)c(OC(=O)c3ccccc3)c1)[C@@H](OC(=O)c1ccccc1)C2)c1ccccc1
inactive: S. cerevisiae deletion strains, locus YAL021C, strain ccr4, active compounds read low 1.01 | S. cerevisiae deletion strains, locus YAL026C, strain drs2, active compounds read low 0.998 | S. cerevisiae deletion strains, locus YAL030W, strain snc1, active compounds read low 0.991 | S. cerevisiae deletion strains, locus YBL061C, strain skt5, active compounds read low 0.99 | S. cerevisiae deletion strains, locus YBR009C, strain hhf1, active compounds read low 0.982 | S. cerevisiae deletion strains, locus YBR021W, strain FUR4, active compounds read low 1.07 | S. cerevisiae deletion strains, locus YBR023C, strain chs3, active compounds read low 0.999 | S. cerevisiae deletion strains, locus YBR171W, strain sec66, active compounds read low 0.997 | S. cerevisiae deletion strains, locus YBR229C, strain ROT2, active compounds read low 1.04 | S. cerevisiae deletion strains, locus YBR231C, strain swc5, active compounds read low 0.99 | S. cerevisiae deletion strains, locus YBR279W, strain paf1, active compounds read low 1 | S. cerevisiae deletion strains, locus YCL011C, strain gbp2, active compounds read low 0.987 | S. cerevisiae deletion strains, locus YCL016C, strain dcc1, active compounds read low 0.994 | S. cerevisiae deletion strains, locus YCL029C, strain bik1, active compounds read low 1.05 | S. cerevisiae deletion strains, locus YCL061C, strain MRC1, active compounds read low 0.999 | S. cerevisiae deletion strains, locus YCL069W, strain vba3, active compounds read low 1 | S. cerevisiae deletion strains, locus YCR088W, strain abp1, active compounds read low 0.993 | S. cerevisiae deletion strains, locus YDL005C, strain med2, active compounds read low 0.991 | S. cerevisiae deletion strains, locus YDL035C, strain GPR1, active compounds read low 1.04 | S. cerevisiae deletion strains, locus YDL040C, strain nat1, active compounds read low 0.991 | S. cerevisiae deletion strains, locus YDL074C, strain BRE1, active compounds read low 1.14 | S. cerevisiae deletion strains, locus YDL101C, strain DUN1, active compounds read low 1.05 | S. cerevisiae deletion strains, locus YDL185W, strain tfp1, active compounds read low 1.06 | S. cerevisiae deletion strains, locus YDL192W, strain arf1, active compounds read low 1.07 | S. cerevisiae deletion strains, locus YDR001C, strain nth1, active compounds read low 0.994 | S. cerevisiae deletion strains, locus YDR069C, strain doa4, active compounds read low 0.986 | S. cerevisiae deletion strains, locus YDR101C, strain arx1, active compounds read low 1.03 | S. cerevisiae deletion strains, locus YDR137W, strain rgp1, active compounds read low 1.03 | S. cerevisiae deletion strains, locus YDR159W, strain sac3, active compounds read low 0.999 | S. cerevisiae deletion strains, locus YDR162C, strain NBP2, active compounds read low 1.03 | S. cerevisiae deletion strains, locus YDR195W, strain ref2 0.953 | S. cerevisiae deletion strains, locus YDR297W, strain sur2, active compounds read low 1 | S. cerevisiae deletion strains, locus YDR318W, strain mcm21, active compounds read low 1.04 | S. cerevisiae deletion strains, locus YDR334W, strain swr1, active compounds read low 0.992 | S. cerevisiae deletion strains, locus YDR335W, strain msn5, active compounds read low 0.999 | S. cerevisiae deletion strains, locus YDR388W, active compounds read low 1.04 | S. cerevisiae deletion strains, locus YDR392W, strain spt3, active compounds read low 0.927 | S. cerevisiae deletion strains, locus YDR502C, strain sam2, active compounds read low 1.06 | S. cerevisiae deletion strains, locus YEL003W, strain gim4, active compounds read low 0.994 | S. cerevisiae deletion strains, locus YEL037C, strain rad23, active compounds read low 0.991 | S. cerevisiae deletion strains, locus YEL061C, strain CIN8 (second series), active compounds read low 0.999 | S. cerevisiae deletion strains, locus YEL061C, strain CIN8, active compounds read low 1.02 | S. cerevisiae deletion strains, locus YER015W, strain faa2, active compounds read low 0.987 | S. cerevisiae deletion strains, locus YER016W, strain bim1, active compounds read low 0.991 | S. cerevisiae deletion strains, locus YER110C, active compounds read low 1.06 | S. cerevisiae deletion strains, locus YER111C, strain swi4, active compounds read low 0.999 | S. cerevisiae deletion strains, locus YER155C, strain BEM2 (second series), active compounds read low 0.993 | S. cerevisiae deletion strains, locus YER155C, strain BEM2, active compounds read low 1.04 | S. cerevisiae deletion strains, locus YER167W, strain BCK2, active compounds read low 1.03 | S. cerevisiae deletion strains, locus YFR010W, strain ubp6, active compounds read low 0.993 | S. cerevisiae deletion strains, locus YGL078C, strain dbp3, active compounds read low 1.04 | S. cerevisiae deletion strains, locus YGL086W, strain mad1, active compounds read low 1.04 | S. cerevisiae deletion strains, locus YGL167C, strain pmr1, active compounds read low 0.993 | S. cerevisiae deletion strains, locus YGL173C, strain kem1, active compounds read low 0.998 | S. cerevisiae deletion strains, locus YGL227W, strain vid30, active compounds read low 0.982 | S. cerevisiae deletion strains, locus YGL240W, strain doc1, active compounds read low 0.977 | S. cerevisiae deletion strains, locus YGL248W, strain PDE1, active compounds read low 1.08 | S. cerevisiae deletion strains, locus YGL253W, strain hxk2, active compounds read low 1 | S. cerevisiae deletion strains, locus YGR135W, strain pre9, active compounds read low 1.09 | S. cerevisiae deletion strains, locus YGR252W, strain gcn5, active compounds read low 1.17 | S. cerevisiae deletion strains, locus YHR013C, strain ard1, active compounds read low 0.958 | S. cerevisiae deletion strains, locus YHR027C, strain rpn1, active compounds read low 1 | S. cerevisiae deletion strains, locus YHR079C, strain IRE1 (second series), active compounds read low 1.05 | S. cerevisiae deletion strains, locus YHR094C, strain hxt1, active compounds read low 1.03 | S. cerevisiae deletion strains, locus YHR129C, strain ARP1, active compounds read low 1.05 | S. cerevisiae deletion strains, locus YHR142W, strain chs7, active compounds read low 1.03 | S. cerevisiae deletion strains, locus YHR200W, strain rpn10, active compounds read low 1.05 | S. cerevisiae deletion strains, locus YIL066C, strain RNR3, active compounds read low 1.05 | S. cerevisiae deletion strains, locus YIL073C, strain SPO22, active compounds read low 1.16 | S. cerevisiae deletion strains, locus YIL125W, strain kgd1, active compounds read low 1.02 | S. cerevisiae deletion strains, locus YIR030C, strain dcg1, active compounds read low 1.03 | S. cerevisiae deletion strains, locus YJL092W, strain hpr5, active compounds read low 0.993 | S. cerevisiae deletion strains, locus YJL095W, strain BCK1 (second series), active compounds read low 0.998 | S. cerevisiae deletion strains, locus YJL095W, strain BCK1, active compounds read low 1.12 | S. cerevisiae deletion strains, locus YJL115W, strain asf1, active compounds read low 0.984 | S. cerevisiae deletion strains, locus YJL129C, strain trk1, active compounds read low 0.999 | S. cerevisiae deletion strains, locus YJL134W, strain LCB3, active compounds read low 1.03 | S. cerevisiae deletion strains, locus YJL154C, strain vps35, active compounds read low 0.997 | S. cerevisiae deletion strains, locus YJL164C, strain tpk1, active compounds read low 0.974 | S. cerevisiae deletion strains, locus YJL166W, strain qcr8, active compounds read low 0.986 | S. cerevisiae deletion strains, locus YJL168C, strain set2, active compounds read low 1.06 | S. cerevisiae deletion strains, locus YJL187C, strain SWE1 (second series), active compounds read low 1.07 | S. cerevisiae deletion strains, locus YJL187C, strain SWE1, active compounds read low 1 | S. cerevisiae deletion strains, locus YJR075W, strain HOC1, active compounds read low 1.05 | S. cerevisiae deletion strains, locus YKL009W, strain mrt4, active compounds read low 1.05 | S. cerevisiae deletion strains, locus YKL068W, active compounds read low 1.02 | S. cerevisiae deletion strains, locus YKL085W, strain MDH1 (second series), active compounds read low 1.01 | S. cerevisiae deletion strains, locus YKL085W, strain MDH1, active compounds read low 1.01 | S. cerevisiae deletion strains, locus YKL160W, strain elf1, active compounds read low 1.01 | S. cerevisiae deletion strains, locus YKL190W, strain CNB1, active compounds read low 0.999 | S. cerevisiae deletion strains, locus YKR001C, strain vps1, active compounds read low 1.08 | S. cerevisiae deletion strains, locus YKR026C, strain gcn3, active compounds read low 0.968 | S. cerevisiae deletion strains, locus YKR091W, strain srl3, active compounds read low 0.996 | S. cerevisiae deletion strains, locus YLL001W, strain dnm1, active compounds read low 1.01 | S. cerevisiae deletion strains, locus YLL026W, active compounds read low 0.985 | S. cerevisiae deletion strains, locus YLL041C, strain sdh2, active compounds read low 1 | S. cerevisiae deletion strains, locus YLR027C, strain aat2, active compounds read low 0.995 | S. cerevisiae deletion strains, locus YLR039C, strain RIC1, active compounds read low 1.24 | S. cerevisiae deletion strains, locus YLR058C, strain SHM2, active compounds read low 1.04 | S. cerevisiae deletion strains, locus YLR102C, strain apc9, active compounds read low 1.03 | S. cerevisiae deletion strains, locus YLR221C, strain rsa3, active compounds read low 1 | S. cerevisiae deletion strains, locus YLR258W, strain gsy2, active compounds read low 0.993 | S. cerevisiae deletion strains, locus YLR262C, strain YPT6 (second series), active compounds read low 0.993 | S. cerevisiae deletion strains, locus YLR268W, strain sec22, active compounds read low 1.04 | S. cerevisiae deletion strains, locus YLR320W, strain mms22, active compounds read low 0.975 | S. cerevisiae deletion strains, locus YLR330W, strain CHS5, active compounds read low 1.04 | S. cerevisiae deletion strains, locus YLR342W, strain FKS1 (second series), active compounds read low 1.06 | S. cerevisiae deletion strains, locus YLR342W, strain FKS1, active compounds read low 0.989 | S. cerevisiae deletion strains, locus YLR357W, strain rsc2, active compounds read low 0.979 | S. cerevisiae deletion strains, locus YLR370C, strain arc18, active compounds read low 0.999 | S. cerevisiae deletion strains, locus YLR371W, strain rom2, active compounds read low 1.08 | S. cerevisiae deletion strains, locus YLR384C, strain iki3, active compounds read low 1.01 | S. cerevisiae deletion strains, locus YLR418C, strain cdc73, active compounds read low 1.15 | S. cerevisiae deletion strains, locus YML016C, strain PPZ1, active compounds read low 1.02 | S. cerevisiae deletion strains, locus YML032C, strain rad52, active compounds read low 1.04 | S. cerevisiae deletion strains, locus YML120C, strain ndi1, active compounds read low 1.01 | S. cerevisiae deletion strains, locus YML124C, strain tub3, active compounds read low 1.03 | S. cerevisiae deletion strains, locus YMR058W, strain fet3, active compounds read low 0.999 | S. cerevisiae deletion strains, locus YMR078C, strain ctf18, active compounds read low 1.04 | S. cerevisiae deletion strains, locus YMR125W, strain sto1, active compounds read low 0.978 | S. cerevisiae deletion strains, locus YMR129W, active compounds read low 0.997 | S. cerevisiae deletion strains, locus YMR205C, strain PFK2, active compounds read low 0.973 | S. cerevisiae deletion strains, locus YMR223W, strain ubp8, active compounds read low 1.06 | S. cerevisiae deletion strains, locus YMR231W, strain pep5, active compounds read low 0.998 | S. cerevisiae deletion strains, locus YMR307W, strain GAS1, active compounds read low 1.16 | S. cerevisiae deletion strains, locus YNL067W, strain RPL9B, active compounds read low 0.984 | S. cerevisiae deletion strains, locus YNL071W, strain lat1, active compounds read low 1.01 | S. cerevisiae deletion strains, locus YNL128W, strain TEP1, active compounds read low 0.999 | S. cerevisiae deletion strains, locus YNL209W, strain ssb2, active compounds read low 1 | S. cerevisiae deletion strains, locus YNL233W, strain BNI4, active compounds read low 1.07 | S. cerevisiae deletion strains, locus YNL248C, strain rpa49, active compounds read low 1.01 | S. cerevisiae deletion strains, locus YNL250W, strain rad50, active compounds read low 1.05 | S. cerevisiae deletion strains, locus YNL271C, strain bni1, active compounds read low 1.03 | S. cerevisiae deletion strains, locus YNL298W, strain CLA4, active compounds read low 1.04 | S. cerevisiae deletion strains, locus YNL307C, strain MCK1, active compounds read low 1.06 | S. cerevisiae deletion strains, locus YNL322C, strain KRE1 (second series), active compounds read low 0.985 | S. cerevisiae deletion strains, locus YNR049C, strain mso1, active compounds read low 0.991 | S. cerevisiae deletion strains, locus YNR052C, strain pop2, active compounds read low 1.06 | S. cerevisiae deletion strains, locus YOL006C, strain TOP1, active compounds read low 1.32 | S. cerevisiae deletion strains, locus YOL012C, strain htz1 1.34 | S. cerevisiae deletion strains, locus YOL147C, strain pex11, active compounds read low 1.03 | S. cerevisiae deletion strains, locus YOR001W, strain rrp6, active compounds read low 0.994 | S. cerevisiae deletion strains, locus YOR061W, strain CKA2, active compounds read low 1.04 | S. cerevisiae deletion strains, locus YOR069W, strain VPS5, active compounds read low 1.03 | S. cerevisiae deletion strains, locus YOR070C, strain gyp1, active compounds read low 0.996 | S. cerevisiae deletion strains, locus YOR080W, strain dia2, active compounds read low 0.989 | S. cerevisiae deletion strains, locus YOR083W, strain WHI5, active compounds read low 1.02 | S. cerevisiae deletion strains, locus YOR106W, strain vam3, active compounds read low 1 | S. cerevisiae deletion strains, locus YOR136W, strain idh2, active compounds read low 1.04 | S. cerevisiae deletion strains, locus YOR144C, strain elg1, active compounds read low 1.04 | S. cerevisiae deletion strains, locus YOR184W, strain ser1, active compounds read low 1.05 | S. cerevisiae deletion strains, locus YOR265W, strain rbl2, active compounds read low 0.993 | S. cerevisiae deletion strains, locus YOR270C, strain vph1, active compounds read low 1.01 | S. cerevisiae deletion strains, locus YOR290C, strain snf2, active compounds read low 0.954 | S. cerevisiae deletion strains, locus YOR316C, strain cot1, active compounds read low 1.05 | S. cerevisiae deletion strains, locus YPL051W, strain arl3, active compounds read low 1 | S. cerevisiae deletion strains, locus YPL055C, strain LGE1, active compounds read low 1.07 | S. cerevisiae deletion strains, locus YPL078C, strain atp4, active compounds read low 1.01 | S. cerevisiae deletion strains, locus YPL106C, strain sse1, active compounds read low 0.975 | S. cerevisiae deletion strains, locus YPL240C, strain hsp82, active compounds read low 0.99 | S. cerevisiae deletion strains, locus YPR119W, strain clb2, active compounds read low 1.04 | S. cerevisiae deletion strains, locus YPR141C, strain kar3, active compounds read low 1.04 | S. cerevisiae deletion strains, locus YPR163C, strain tif3, active compounds read low 1.05 | S. cerevisiae deletion strains, locus YPR167C, strain met16, active compounds read low 1.07 | S. cerevisiae deletion strains, strain wtn01, active compounds read low 1.04 | S. cerevisiae strains, strain wild type, active compounds read low 1.04
